This is an account of results in ChEMBL document CHEMBL3988442, “University of Dundee, Small-Polar-MMV Screening Library” (2021).

This test addresses AMP-activated protein kinase, AMPK (Homo sapiens) (UniProt P54646+O43741+P54619+Q9UGJ0+Q9Y478+Q13131+Q9UGI9). The experiment in a line: AMP-dependent Kinase enzyme assay. An in vitro enzyme assay that detects ADP turnover that is directly proportional to AMPK activity. This uses naive AMPK that is activated during the assay with MK-8722. It counts as functional. Details: scale not given: direction of the effect not stated beside the values. To be noted: 30 µM.
As for `O=C(COc1ccc(-n2cccn2)nn1)NC1CCCCC1`, the Percent Effect is -0.431%.

With `Oc1cc(C2CCCCN2Cc2cccs2)nc(-c2ccccn2)n1` (stereo not given), the Percent Effect amounted to 23.4%.

Consider `Cc1cc(C)n(C2CN(Cc3nc4cc(Cl)ccc4n3C)C2)n1`, for which the Percent Effect was determined as 3.42%.

Regarding `Cc1cc(-c2n[nH]c3c2CN(S(=O)(=O)c2ccsc2)CC3)c(C)o1`, the Percent Effect stood at 4.26%.

Turning to `CNC(=O)CNC(=O)NCc1cc2c(s1)CCC(C)(C)C2`, the Percent Effect is -2.89%.

As for `COc1ccc(CN2C[C@@H]3CC[C@H](C2)N(S(=O)(=O)C2CC2)C3)cc1`, the Percent Effect was 10.7%.

`Cc1ccccc1SCC(=O)NC1CCC(O)CC1` (stereo not given): the Percent Effect amounted to 0.736%.

Consider `COc1ccc(C(C)NCCc2ccc(NC(C)=O)cc2)cc1F` (stereo not given), for which the Percent Effect was determined as 5.54%.

For `Cc1c(Br)cccc1CSc1nnc(CO)n1C`, the Percent Effect was 4.59%.

Consider `Cc1ccc(OCCN(C)C2CCOC2=O)cc1` (stereo not given), for which the Percent Effect is 0.0432%.

In the case of `Cn1ncnc1NCc1ccc(Cl)cc1`, the Percent Effect was 7.15%.

Take `O=C(NCC[S+]([O-])Cc1ccccc1)c1ccc2[nH]c(=O)[nH]c2c1` (stereo not given): the Percent Effect turned out to be 13.6%.

In the case of `Cc1cc(-c2cnc(N3CCC(O)CC3)nc2C(C)C)on1`, the Percent Effect was 20.1%.

Consider `N#CC1COCCN1C(=O)c1ccc2[nH]cnc2c1` (stereo not given), for which the Percent Effect was -8.21%.

Take `CCOc1ccc(Cl)cc1CCNC(=O)Cn1ccccc1=O`: the Percent Effect stood at 16.7%.

As to `CCN(Cc1ccncc1)C1CCN(c2ccccc2)C1=O` (stereo not given), the Percent Effect was -7.01%.

Regarding `Cc1cc(CN2CCN(S(=O)(=O)c3c(C)c(Cl)cc(C)c3Cl)CC2)on1`, the Percent Effect is -3.43%.

Consider `O=C(CCN1CCCO1)N1CC[C@@H](CNC(=O)N2CCCC2)[C@H](O)C1`, for which the Percent Effect was -5.68%.

Consider `CCc1c(C(=O)Nc2ccc(F)c(C(=O)NC)c2)cnn1CC(C)C`, for which the Percent Effect amounted to 11.4%.

Regarding `COc1ccc(CC2(CO)CCN(c3cc(C#N)ccn3)CC2)cc1`, the Percent Effect was determined as 112%.
